From PubChem BioAssay (EPA / NIEHS) come the findings set out here.

Results filed as inconclusive are left out. Activity calls are given as the source filed them. The calls were made as follows, unless noted: active = hit-call score of the fitted dose curve at least 0.9, where 1 is the maximum; inactive = score below 0.9.

Assay [1] deals with Hepatocyte nuclear factor 4-alpha (Homo sapiens) (UniProt P41235). Briefly: ATG_HNF4a_TRANS: Attagene TRANS-FACTORIAL HepG2 Assay for human Hepatocyte Nuclear Factor 4 alpha (HNF4a) (AID 2282982; active = hit-call score of the fitted dose curve at least 0.9, where 1 is the maximum). As to conditions: HepG2 HNF4a transactivation reporter, mRNA readout. The method, boiled down: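 HepG2 cells transiently transfected with HNF4a-Gal4 chimera and GAL4-UAS reporter units, dosed for 24 h. Reporter mRNA measured by RT-PCR, fluorescent primer extension and capillary electrophoresis; gain-of-signal fitted relative to DMSO.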
Sequence of Hepatocyte nuclear factor 4-alpha (Homo sapiens) (P41235 whole entry, looked up, the tested form may be a part): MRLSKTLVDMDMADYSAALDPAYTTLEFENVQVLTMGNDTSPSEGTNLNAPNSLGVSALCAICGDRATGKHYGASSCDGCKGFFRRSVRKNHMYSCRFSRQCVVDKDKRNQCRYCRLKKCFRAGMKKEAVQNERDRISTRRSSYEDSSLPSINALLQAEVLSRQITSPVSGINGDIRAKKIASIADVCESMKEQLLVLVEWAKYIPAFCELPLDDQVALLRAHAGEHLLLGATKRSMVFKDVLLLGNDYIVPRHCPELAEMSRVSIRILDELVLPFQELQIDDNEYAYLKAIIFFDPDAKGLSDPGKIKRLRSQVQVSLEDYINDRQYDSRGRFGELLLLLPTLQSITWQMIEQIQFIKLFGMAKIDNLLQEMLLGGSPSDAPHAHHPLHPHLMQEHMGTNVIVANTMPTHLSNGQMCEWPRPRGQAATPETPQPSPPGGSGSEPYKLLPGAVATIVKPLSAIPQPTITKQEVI

A short description of assay [2]: ATG_M_06_TRANS: Attagene TRANS-FACTORIAL HepG2 Assay for M06 Transcription Factor (Internal Marker) (AID 2282983; active = hit-call score of the fitted dose curve at least 0.9, where 1 is the maximum;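 also: reporter transcript level by RT-PCR then capillary electrophoresis fluorescence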). The settings on record: HepG2 Attagene TRANS M06 internal marker reporter. Put shortly: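 Cells: HepG2, transient multi-reporter transfection. Exposure: 24 h. Detection: RT-PCR, 6-FAM labelling, HpaI digestion (2 h, 37 °C), capillary electrophoresis. Baseline: DMSO.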

The nature of assay [3]: ATG_M_32_TRANS: Attagene TRANS-FACTORIAL HepG2 Assay for M32 Transcription Factor (Internal Marker) (AID 2282984; active = hit-call score of the fitted dose curve at least 0.9, where 1 is the maximum;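 also: transcript level of a background control reporter unit measured by RT-PCR and capillary electrophoresis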). The settings on record: HepG2 Attagene TRANS M32 internal marker reporter. The method, boiled down: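 HepG2 cells transiently transfected with GAL4-UAS reporter units, dosed for 24 hours. Reporter mRNA quantified by RT-PCR, 6-FAM labelling, HpaI digestion and capillary electrophoresis; internal-marker signal fitted upward relative to DMSO.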

Assay [4] has as its target Nuclear receptor subfamily 4 group A member 2 (Homo sapiens) (UniProt P43354). Briefly: ATG_NURR1_TRANS: Attagene TRANS-FACTORIAL HepG2 Assay for human Nuclear Receptor Related Protein 1 (NURR1) (AID 2282985; active = hit-call score of the fitted dose curve at least 0.9, where 1 is the maximum). The settings on record: HepG2 Attagene TRANS reporter, mRNA readout. Put shortly: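 HepG2 cells transiently transfected with NURR1-Gal4 chimera and GAL4-UAS reporter units; after 24 hr compound exposure, reporter mRNA quantified by RT-PCR and capillary electrophoresis; gain of signal fitted against DMSO.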

Assay [5] deals with Transcriptional activator Myb (Homo sapiens) (UniProt P10242). Briefly: ATG_Myb_CIS: Attagene CIS-FACTORIAL HepG2 Assay for human Myeloblastosis (Myb) Proto-Oncogene Transcription Factor (AID 2282986). The settings on record: HepG2 Attagene CIS-FACTORIAL Myb reporter transcription; actives raise or lower the signal. Put shortly:
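In this HepG2 transient-transfection format, cis-regulated reporter mRNA is quantified 24 h post-dosing by RT-PCR with capillary electrophoresis, fitted bidirectionally to DMSO baseline.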

The target in assay [6] is Nuclear respiratory factor 1 (Homo sapiens) (UniProt Q16656). Briefly: ATG_NRF1_CIS: Attagene CIS-FACTORIAL HepG2 Assay for human Nuclear Respiratory Factor 1 (NRF1) Orphan Gene (AID 2282987). As to conditions: HepG2 NRF1 cis-element reporter, Attagene multiplex; actives raise or lower the signal. Put shortly: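 Using DMSO as baseline, gain- or loss-of-signal was fitted for reporter mRNA levels in HepG2 cells transiently transfected with cis-regulated reporter units. Samples were taken 24 h after dosing and read by RT-PCR with capillary electrophoresis.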
Sequence of Nuclear respiratory factor 1 (Homo sapiens) (Q16656 whole entry, looked up): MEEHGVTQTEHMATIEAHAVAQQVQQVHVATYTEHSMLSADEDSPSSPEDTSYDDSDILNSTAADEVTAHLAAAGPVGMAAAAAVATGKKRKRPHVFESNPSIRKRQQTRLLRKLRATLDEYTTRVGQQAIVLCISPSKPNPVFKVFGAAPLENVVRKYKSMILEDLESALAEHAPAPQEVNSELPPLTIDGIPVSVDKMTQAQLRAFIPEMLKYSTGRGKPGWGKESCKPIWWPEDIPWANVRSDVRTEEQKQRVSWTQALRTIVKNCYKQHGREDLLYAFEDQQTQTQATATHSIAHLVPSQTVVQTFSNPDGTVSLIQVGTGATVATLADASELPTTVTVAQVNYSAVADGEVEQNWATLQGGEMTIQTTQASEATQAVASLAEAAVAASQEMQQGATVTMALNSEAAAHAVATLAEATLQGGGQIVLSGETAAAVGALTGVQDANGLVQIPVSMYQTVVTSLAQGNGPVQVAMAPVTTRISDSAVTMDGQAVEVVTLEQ

A short description of assay [7]: ATG_NFI_CIS: Attagene CIS-FACTORIAL HepG2 Assay for human Nuclear Factor I (NFI) (AID 2282989). The settings on record: HepG2 cis-regulatory reporter, NFI response element transcription; actives raise or lower the signal. Put shortly: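 Transient MRTU transfection of HepG2 → 24 h chemical dosing → total RNA, oligo(dT) RT → PCR, 6-FAM primer extension, HpaI cut → capillary electrophoresis. Endpoint fitted bidirectionally relative to DMSO.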

In assay [8] the target is Myc proto-oncogene protein (Homo sapiens) (UniProt P01106). Put plainly: ATG_Myc_CIS: Attagene CIS-FACTORIAL HepG2 Assay for human Myelocytomatosis (Myc) Proto-Oncogene Transcription Factor (AID 2282990). As to conditions: HepG2, Attagene cis-reporter transcription factor activity; actives raise or lower the signal. The method, boiled down: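 Read-out: fluorescent reporter mRNA fragments resolved by capillary electrophoresis after RT-PCR. Human HepG2 liver cells carried transfected cis-element reporter units and were dosed for 24 h. Gain or loss of signal fitted relative to DMSO baseline.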
Sequence of Myc proto-oncogene protein (Homo sapiens) (P01106 whole entry, looked up, the tested form may be a part): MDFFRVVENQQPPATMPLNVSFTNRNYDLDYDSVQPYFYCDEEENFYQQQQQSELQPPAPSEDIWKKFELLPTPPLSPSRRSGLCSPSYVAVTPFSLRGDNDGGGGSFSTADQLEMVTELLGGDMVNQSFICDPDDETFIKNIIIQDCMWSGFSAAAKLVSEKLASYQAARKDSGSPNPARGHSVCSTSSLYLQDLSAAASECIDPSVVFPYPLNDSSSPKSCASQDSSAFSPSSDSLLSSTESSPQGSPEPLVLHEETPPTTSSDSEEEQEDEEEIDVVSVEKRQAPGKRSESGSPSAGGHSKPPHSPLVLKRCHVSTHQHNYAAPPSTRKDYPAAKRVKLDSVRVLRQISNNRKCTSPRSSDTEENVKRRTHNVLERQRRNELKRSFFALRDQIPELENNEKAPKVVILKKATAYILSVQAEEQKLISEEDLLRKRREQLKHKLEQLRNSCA

Sequence of Transcriptional activator Myb (Homo sapiens) (P10242 whole entry, looked up): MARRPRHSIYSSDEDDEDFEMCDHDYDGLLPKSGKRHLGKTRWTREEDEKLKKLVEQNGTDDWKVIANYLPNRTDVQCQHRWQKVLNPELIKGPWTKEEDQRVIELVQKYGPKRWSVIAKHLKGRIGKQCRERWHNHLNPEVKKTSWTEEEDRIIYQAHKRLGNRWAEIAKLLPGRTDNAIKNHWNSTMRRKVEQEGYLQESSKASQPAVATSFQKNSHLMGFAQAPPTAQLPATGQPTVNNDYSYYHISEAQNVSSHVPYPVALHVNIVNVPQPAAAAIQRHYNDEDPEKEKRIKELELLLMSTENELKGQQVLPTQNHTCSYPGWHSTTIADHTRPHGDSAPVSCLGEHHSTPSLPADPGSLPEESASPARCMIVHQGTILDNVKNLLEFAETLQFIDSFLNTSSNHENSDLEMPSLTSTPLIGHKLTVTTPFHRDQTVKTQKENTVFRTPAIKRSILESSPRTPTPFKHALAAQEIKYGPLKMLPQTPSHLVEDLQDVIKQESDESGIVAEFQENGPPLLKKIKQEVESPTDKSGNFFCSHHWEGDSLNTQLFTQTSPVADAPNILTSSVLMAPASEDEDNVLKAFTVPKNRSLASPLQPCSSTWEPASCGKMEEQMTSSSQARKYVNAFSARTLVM
Sequence of Nuclear receptor subfamily 4 group A member 2 (Homo sapiens) (P43354 whole entry, looked up, the tested form may be a part): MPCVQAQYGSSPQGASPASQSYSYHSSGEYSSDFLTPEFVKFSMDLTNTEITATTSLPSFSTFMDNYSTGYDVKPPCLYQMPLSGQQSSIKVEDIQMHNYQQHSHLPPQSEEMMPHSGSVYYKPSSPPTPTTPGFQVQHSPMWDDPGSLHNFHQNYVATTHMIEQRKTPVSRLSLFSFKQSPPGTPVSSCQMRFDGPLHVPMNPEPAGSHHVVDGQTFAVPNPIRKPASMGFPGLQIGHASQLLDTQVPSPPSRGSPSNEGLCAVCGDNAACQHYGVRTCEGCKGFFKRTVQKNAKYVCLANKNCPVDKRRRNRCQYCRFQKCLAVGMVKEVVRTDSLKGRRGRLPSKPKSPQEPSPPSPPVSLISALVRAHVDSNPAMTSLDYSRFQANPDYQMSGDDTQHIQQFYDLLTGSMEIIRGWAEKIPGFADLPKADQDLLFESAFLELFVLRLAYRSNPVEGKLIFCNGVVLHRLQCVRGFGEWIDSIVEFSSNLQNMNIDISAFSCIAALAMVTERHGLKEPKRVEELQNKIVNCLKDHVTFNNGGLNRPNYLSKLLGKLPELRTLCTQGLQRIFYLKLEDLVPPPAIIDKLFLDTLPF

As for `CC1(C)[C@H](C(=O)O[C@H](C#N)c2cccc(Oc3ccccc3)c2)[C@@H]1/C=C(\Cl)C(F)(F)F`, the compound was classed as inactive in assay [1], in assay [2], in assay [3], in assay [4], in assay [5] and in assay [6]. Also, the compound was classed as inactive in assay [7] and in assay [8].
Consider `C=C(C)C(=O)OCC(CC)CCCC` (stereo unspecified), for which the compound was classed as inactive in assay [1], in assay [2], in assay [4], in assay [5], in assay [6] and in assay [7]. In assay [8], the compound was called inactive.
A word on the AC50: it is the midpoint of the concentration-response curve, whichever way the signal moves. Take `O=C1c2ccccc2C(=O)C1C(=O)C(c1ccccc1)c1ccc(Cl)cc1` (stereo unspecified): the call in assay [1], in assay [6] and in assay [7] was inactive. Further, the AC50 was 4.69 µM (active) in assay [4], 173 µM (active) in assay [5] and 27.1 µM (active) in assay [8].
As to `Brc1ccc(Br)cc1`, the outcome in assay [1], in assay [5], in assay [6], in assay [7] and in assay [8] was inactive.
For `C=CC(=O)OCC(COC(=O)C=C)(COC(=O)C=C)COC(=O)C=C`, the concentration at half-maximal activity (AC50) is 44.6 µM (active) in assay [1] and 24.5 µM (active) in assay [5]. The outcome in assay [2], in assay [6], in assay [7] and in assay [8] was inactive.
`O=S1(=O)OC(c2cc(Br)c(O)c(Br)c2)(c2cc(Br)c(O)c(Br)c2)c2ccccc21`: the outcome in assay [2], in assay [3], in assay [4], in assay [5], in assay [6] and in assay [7] was inactive. Besides, the compound was called inactive in assay [8].
`CCOC(=O)CC(=O)CCl`: the outcome in assay [1], in assay [2], in assay [4], in assay [5], in assay [6] and in assay [7] was inactive. Besides, in assay [8], the compound was called inactive.
In the case of `FC(F)OCC(F)(F)C(F)(F)F`, the result in assay [1], in assay [2], in assay [5], in assay [6], in assay [7] and in assay [8] was inactive.
Turning to `CCOC(=O)c1ccccc1S(=O)(=O)NC(=O)Nc1nc(Cl)cc(OC)n1`, the result in assay [1], in assay [2], in assay [3], in assay [4], in assay [5] and in assay [6] was inactive. Also, the compound was classed as inactive in assay [7] and in assay [8].
As for `O=c1[nH]c2ccccc2n1C1CCN(CCCC(c2ccc(F)cc2)c2ccc(F)cc2)CC1`, the outcome in assay [2], in assay [3], in assay [4], in assay [5], in assay [6] and in assay [7] was inactive. In assay [8], the compound was called inactive.
As for `O=C(NC(=O)c1c(F)cccc1F)Nc1cc(Cl)c(F)c(Cl)c1F`, the compound was classed as inactive in assay [1], in assay [3], in assay [5], in assay [6], in assay [7] and in assay [8].
`CCNc1nc(NCC)nc(SC)n1`: the compound was called inactive in assay [1], in assay [3], in assay [5], in assay [6], in assay [7] and in assay [8].
Take `c1cc[c]([Sb]([c]2ccccc2)[c]2ccccc2)cc1`: the compound was classed as inactive in assay [1], in assay [3], in assay [5], in assay [6], in assay [7] and in assay [8]. Also, the AC50 in assay [4] is 17.5 µM (active).
As to `CCC[CH2][Sn]([Cl])([Cl])[CH2]CCC`, the call in assay [1], in assay [2], in assay [5] and in assay [8] was inactive. In addition, the AC50 in assay [6] was 0.778 µM (active); in assay [7], 0.458 µM (active).
Take `C[As+](C)(C)CC(=O)[O-]`: the compound was called inactive in assay [5], in assay [6], in assay [7] and in assay [8].
Take `CCCCN(CCCCO)N=O`: the outcome in assay [5], in assay [6], in assay [7] and in assay [8] was inactive.
On to `CNC(=O)O/N=C/C(C)(C)S(C)(=O)=O`, for which the call in assay [3], in assay [4], in assay [5], in assay [6], in assay [7] and in assay [8] was inactive.
As for `CCCSP(=S)(OCC)Oc1ccc(SC)cc1` (stereo unspecified), the compound was called inactive in assay [4], in assay [5], in assay [6], in assay [7] and in assay [8].
In the case of `Cc1ccc(OP(=O)(Oc2ccc(C)cc2C)Oc2ccc(C)cc2C)c(C)c1`, the call in assay [2], in assay [3], in assay [4], in assay [5], in assay [6] and in assay [7] was inactive. For the same compound, the result in assay [8] was inactive.
With `CC(C)(c1ccc(O)c(-c2ccccc2)c1)c1ccc(O)c(-c2ccccc2)c1`, the compound was called inactive in assay [2], in assay [3], in assay [4], in assay [5], in assay [7] and in assay [8].
With `Cc1c([N+](=O)[O-])c(C)c([N+](=O)[O-])c(C(C)(C)C)c1[N+](=O)[O-]`, in assay [4], the AC50 is 11.3 µM (active). The outcome in assay [5], in assay [6], in assay [7] and in assay [8] was inactive.
On to `CCC[N+](CCC)(CCC)CCC`, for which the compound was classed as inactive in assay [2], in assay [3], in assay [5], in assay [6], in assay [7] and in assay [8].
`O=NN1CCOCC1`: the compound was classed as inactive in assay [2], in assay [4], in assay [5], in assay [7] and in assay [8].
As to `C[C@H]1C(=O)O[C@@H]2CCN3CC=C(COC(=O)[C@](C)(O)[C@]1(C)O)[C@H]23`, the compound was called inactive in assay [2], in assay [5], in assay [6], in assay [7] and in assay [8].
Take `C#CCOC(=O)/C=C(C)/C=C/CC(C)CCCC(C)C` (stereo unspecified): the compound was called inactive in assay [2], in assay [5], in assay [6], in assay [7] and in assay [8]. Further, in assay [4], the AC50 is 16.6 µM (active).
Turning to `O=C(O)COc1cc(Cl)c(Cl)cc1Cl`, the compound was called inactive in assay [3], in assay [5], in assay [6], in assay [7] and in assay [8].
